The results in this text go back to PubChem BioAssay (NCI).

This is part of a sample that, as a whole, favours compounds with a hit. Of some 83,000 tested, about 20% had one in any assay.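 48-hour exposure, single concentration, 96-well plates; percent growth endpoint where 0 means no net growth. Active: below 10.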 A number with no mark means an inactive call. Calls of active or inactive are those of the source.

The test concerns KM12 colon. Nature of the test: NCI-60 one-dose screen, 48 h (100 = growth as untreated, 0 = no growth, -100 = all killed). The conditions noted are these: 10 µM unless noted. The method, then: Growth inhibition of the KM12 human tumor cell line is measured as a screen for anti-cancer activity. Cells are grown in 96 well plates and exposed to the test compound for 48 hours. Compounds are tested at a single concentration, which is 10^-5 M for most compounds. The reported endpoint is percent growth (GI% or GIPRCNT), where numbers from 0 - 100% represent growth inhibition, and numbers from -100% - 0 represent cell death. For example, a value of 40 represents 60% growth inhibition. A value of 0 means no net growth occurred over the course of the experiment. A value of -40 indicates 40% of cells at the beginning of the experiment died by the end of the experiment. A value of -100 means all cells are dead at the end of the experiment.
NCI-60 Human Tumor Cell Lines Screen was performed using the standard one-dose NCI protocol, which is described in more detail at https://dtp.cancer.gov/discovery_development/nci-60/default.htm.
Compounds with GIPRCNT values below 10 were considered active. Activity score was based on GIPRCNT using the following formula: […]
Score is 0 for GIPRCNT values of 100 or above, 50 for GIPRCNT values of 0, and 100 for GIPRCNT values of -100.
With `CNc1ccc(NC)c2c1C(=O)c1ccccc1C2=O`, the growth is 64.4%.

With `Cc1cc[c-]cc1.Fc1c[c-]c(-c2ccccn2)c(F)c1.[Pt+2].c1ccc(P(C[PH+](c2ccccc2)c2ccccc2)c2ccccc2)cc1`, the growth is 18%.

With `COc1cc(/C=N/Nc2ncc(-c3cc4cc5c(cc4o3)OCO5)s2)cc(OC)c1OC`, the growth was 23.5%.

Consider `Cn1ccc2c(c1=O)C(=O)c1nccc3c1c-2nc1ccccc13`, for which the growth was -88.1% (active).

For the compound `Cc1ccc(Cc2cnc(NC(=O)c3ccc4noc(-c5ccccc5)c4c3)s2)cc1`, the growth is 91.3%.

For `O=C1/C(=C/c2ccc(F)cc2)C=C(c2ccccc2)N1CCc1ccccc1`, the growth is 62.2%.

In the case of `Cc1ccc(C(=O)C2=C(O)C(=O)N(Cc3cccnc3)C2c2ccccc2F)o1` (stereo not given), the growth is 106%.

Turning to `Cc1cc(NCc2cc(Nc3ccnc4cc(Cl)ccc34)ccc2F)nc(Cl)n1`, the growth is 64.7%.

Regarding `C[C@H]1[C@H]2[C@H]3CC[C@@H]4[C@@]5(C)C/C(=C/c6ccco6)C(=O)C(C)(C)[C@@H]5CC[C@@]4(C)[C@]3(C)CC[C@]23CO[C@]1(C)[C@@H](C(=O)/C=C\c1ccco1)C3`, the growth was 99.8%.

Consider `O=C(/C=C/c1ccco1)c1ccc(Nc2nc(Nc3ccc(F)cc3)nc(Nc3ccc(Cl)cc3)n2)cc1`, for which the growth is 65.2%.

As to `COc1ccc2c(c1)C(=O)/C(=C/c1ccc(OCC(=O)Nc3nccs3)cc1)O2`, the growth was 21.3%.

On to `N#CCN1C(=O)C2C3=C(CCCC3)SC2N=C1CN1CCCC1` (stereo not given), for which the growth was 109%.

On to `Cc1ccc(C(=O)CSc2nc(-c3ccc(Br)cc3)c(C#N)c(=O)[nH]2)cc1`, for which the growth was 97.4%.

Turning to `CC(=O)c1nc(Nc2ccc(C)cc2)sc1C`, the growth was 98.6%.

In the case of `COc1ccc(NC(=O)CSc2nnc(-c3cc(-c4ccccc4)nc4ccccc34)n2-c2ccccc2)cc1`, the growth is 98.1%.

In the case of `CC(C)Sc1nc(NNC(N)=S)c(C#N)c(-c2ccc(F)cc2)n1`, the growth is 99%.

On to `COc1nc(N(C)O)nc(N(C)O)n1`, for which the growth is 24.5%.

`Cc1occc1-c1n[nH]c(=S)n1N1C(=O)CSC1=S`: the growth was 99%.

With `Clc1cccc(Cl)c1C(Nc1nc2ccccc2s1)Nc1nc2ccccc2s1`, the growth was 98.7%.

Regarding `CC1(C)CC(=O)C2=C(C1)N(c1ccc(OC(F)(F)F)cc1)C(N)=C(C#N)C2c1ccc(Cl)cc1` (stereo not given), the growth is 86.9%.

As for `NS(=O)(=O)c1ccc(-n2nc(C(=O)N/N=C\c3ccc(F)cc3)cc2-c2ccc(Cl)cc2)cc1`, the growth is 96.9%.

Consider `C=C(C)[C@@H]1CC[C@]2(C(=O)NC3CCCCC3)CC[C@]3(C)[C@H](CC[C@@H]4[C@@]5(C)CCC(=O)C(C)(C)[C@@H]5CC[C@]43C)[C@@H]12`, for which the growth is 96%.

On to `CCOC(=O)c1ccc(N2NC(=O)/C(=C/c3ccc([N+](=O)[O-])o3)C2=O)cc1`, for which the growth was 106%.

Turning to `O=C(Nc1ccccc1-c1nc2ccccc2c(=O)[nH]1)c1cc2ccccc2[nH]1`, the growth is 88.2%.

Turning to `COc1ccc(NC(=O)CSc2nnc(-c3cc(-c4ccc(S(N)(=O)=O)cc4)nc4ccccc34)n2-c2ccccc2)cc1`, the growth is 92.7%.

As for `CC(=O)N1N=C(c2ccc(Nc3nc(Nc4ccc(F)cc4)nc(Nc4ccc(F)cc4)n3)cc2)CC1c1cccc([N+](=O)[O-])c1` (stereo not given), the growth was 104%.

Consider `Cn1c(-c2c(N)n(Cc3cccnc3)c3nc(C#N)c(C#N)nc23)nc2ccccc21`, for which the growth was 82.8%.

As to `COc1ccc(-c2cc(-c3ccc(Nc4nc(Nc5ccc(Cl)cc5)nc(Nc5ccc(Cl)cc5)n4)cc3)nc(N)c2C#N)cc1`, the growth is 27.7%.

Consider `CCN1CCN(c2nc(C)cc(NCc3cc(Nc4ccnc5cc(Cl)ccc45)ccc3F)n2)CC1`, for which the growth was 26.9%.

Take `COc1cccc(-c2nn(-c3ccccc3)cc2-c2ccnc(NCCCNC(=O)c3ccccc3)c2)c1`: the growth was 33.6%.

As for `CN1C(=O)N(C)C2C1NN=c1s/c(=C\c3ccccc3)c(=O)n12` (stereo not given), the growth is 23.3%.

`Cc1ccc(-n2c(-c3ccccc3)c(-c3ccccc3)c3c(SCC(=O)n4[nH]c(N)cc4=O)ncnc32)cc1`: the growth was 98.1%.

Turning to `CC(=O)O[C@]1(C(C)=O)CCC2C3C[C@H](C)C4=CC(=O)CC[C@]4(C)C3CC[C@@]21C` (stereo not given in full), the growth was 103%.

As for `Cc1ccc(Cl)c(NS(=O)(=O)c2ccc(-c3cnc(C4CC4)o3)cc2)c1`, the growth is 16.5%.

As for `O=c1c2c3c(sc2n2c(-c4cn(-c5ccccc5)nc4-c4ccc(Cl)cc4)nnc2n1Cc1ccccc1)CCCC3`, the growth was 103%.

Consider `N#CC1=C(/N=C/c2ccccc2)Oc2c(ccc3ccccc23)C1c1ccccc1` (stereo not given), for which the growth was 19.2%.

Consider `O=C(Nc1ccccc1Cl)Oc1ccc(-c2ccccc2)cc1`, for which the growth was 120%.

In the case of `O=S(=O)(NCCCNc1cc(-c2c(-c3cccc(O)c3)nc3sccn23)ccn1)c1cccc(Cl)c1`, the growth was 32.4%.

Consider `Cn1cc(-c2csc(-c3cccc(F)c3)n2)c2cccnc21`, for which the growth was -70% [100 µM] (active).

As for `CCN(CC)c1nc(SCC(=O)Nc2nc3ccc(C)cc3s2)nc(-c2ccccc2)c1C#N`, the growth is 104%.
